Where “and” joins values, the source holds several entries; their conditions need not be identical. Equal values may be shown once. Inconclusive results are not listed. A call without a number means that no potency is given here. Calls of active or inactive are those of the source. Unless noted, the call rests on the fitted dose curve.
How the values were obtained:
[1] = molecular target: Peroxisome proliferator-activated receptor delta (Homo sapiens) (UniProt Q03181); assay: qHTS assay for small molecule agonists of peroxisome proliferator-activated receptor delta signaling (AID 588534)
Chain of Peroxisome proliferator-activated receptor delta (Homo sapiens) (Q03181 whole entry, looked up): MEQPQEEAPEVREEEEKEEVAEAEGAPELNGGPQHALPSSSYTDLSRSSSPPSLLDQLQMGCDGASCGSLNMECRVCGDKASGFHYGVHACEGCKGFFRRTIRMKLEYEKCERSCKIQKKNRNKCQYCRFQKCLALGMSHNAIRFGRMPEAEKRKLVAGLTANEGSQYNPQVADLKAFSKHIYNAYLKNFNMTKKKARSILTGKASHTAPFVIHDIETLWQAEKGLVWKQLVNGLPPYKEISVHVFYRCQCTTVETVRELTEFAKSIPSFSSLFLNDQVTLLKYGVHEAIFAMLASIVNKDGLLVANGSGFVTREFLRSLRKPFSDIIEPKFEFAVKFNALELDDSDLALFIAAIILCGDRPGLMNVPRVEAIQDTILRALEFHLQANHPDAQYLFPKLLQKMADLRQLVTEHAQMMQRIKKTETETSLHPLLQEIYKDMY
In short: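 Fluorescence from CCF4 substrate cleavage by beta-lactamase reporter, read 2 hrs at RT, measured agonist activity. Compounds were tested with 18 hrs exposure at 37 C. Concentration-response data fitted to Hill equation.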

[2] = qHTS assay for small molecule antagonists of peroxisome proliferator-activated receptor delta signaling (AID 588535; active means well fitted inhibition curve with a large enough effect in the signal ratio, with a control signal flat, not every such curve was filed as active; the % refers to the signal ratio;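 on max response: cells co-treated with a PPAR-delta agonist as stimulator during compound exposure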); conditions: HEK293T PPARd-UAS-bla, beta-lactamase FRET ratio, 18 h; 460 nm channel
In short: (§1)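 HEK293T PPAR-delta-UAS-bla cells, 4000/well, 2% charcoal/dextran FBS; 5 h 37 C; cpd titration; 18 h 37 C; CCF4 2 h RT; FI 460/530 nm; Hill fit → IC50, efficacy.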

[3] = molecular target: Peroxisome proliferator-activated receptor delta (Homo sapiens) (UniProt Q03181); assay: as above
In short: as §1

[4] = molecular target: Peroxisome proliferator-activated receptor gamma (Homo sapiens) (UniProt P37231); assay: qHTS assay for small molecule agonists of peroxisome proliferator-activated receptor gamma signaling (AID 588536; active means well fitted curve in the direction sought with a large enough effect in the signal ratio, with a control signal flat, not every such curve was filed as active; the % refers to the signal ratio)
Chain of Peroxisome proliferator-activated receptor gamma (Homo sapiens) (P37231 whole entry, looked up): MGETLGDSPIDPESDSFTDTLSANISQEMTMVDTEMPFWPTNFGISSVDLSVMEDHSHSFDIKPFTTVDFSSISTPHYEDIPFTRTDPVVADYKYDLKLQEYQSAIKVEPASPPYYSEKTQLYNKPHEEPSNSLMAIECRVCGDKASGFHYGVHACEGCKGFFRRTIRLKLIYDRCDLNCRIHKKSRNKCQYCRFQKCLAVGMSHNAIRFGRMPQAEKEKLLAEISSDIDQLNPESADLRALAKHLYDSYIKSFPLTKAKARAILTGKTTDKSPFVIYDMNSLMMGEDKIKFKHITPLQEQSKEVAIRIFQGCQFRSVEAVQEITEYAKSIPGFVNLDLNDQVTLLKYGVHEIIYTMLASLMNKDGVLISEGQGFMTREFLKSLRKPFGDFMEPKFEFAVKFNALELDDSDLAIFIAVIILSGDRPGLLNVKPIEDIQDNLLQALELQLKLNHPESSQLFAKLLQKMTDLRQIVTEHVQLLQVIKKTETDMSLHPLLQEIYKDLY
In short: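 HEK293 UAS-bla reporter line, 1% charcoal/dextran FBS; titration, 16 h, 37 C; CCF4 loading 2 h RT; fluorescence 460/530 nm. Normalized to rosiglitazone 2 uM = 100%, DMSO = 0%.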

[5] = molecular target: Peroxisome proliferator-activated receptor gamma (Homo sapiens) (UniProt P37231); assay: qHTS assay for small molecule antagonists of peroxisome proliferator-activated receptor gamma signaling (AID 588537; active means well fitted inhibition curve with a large enough effect in the signal ratio, with a control signal flat, not every such curve was filed as active; the % refers to the signal ratio;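 further: reporter cells co-stimulated with 50 nM rosiglitazone agonist during compound treatment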)
In short: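 Antagonist mode, beta-lactamase reporter in HEK293; charcoal/dextran FBS 1%; 3000 cells/well, 37 C 6-6.5 h; cpd titration + rosiglitazone 50 nM final, 16 h 37 C; CCF4, 2 h RT; 460/530 nm; Hill fit → IC50, efficacy.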

[6] = molecular target: Vitamin D3 receptor (Homo sapiens) (UniProt P11473); assay: qHTS assay for small molecule antagonists of vitamin D receptor signaling (AID 588541);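 further: receptor activated by calcitriol during compound treatment; series mostly up to about 77 µM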
Chain of Vitamin D3 receptor (Homo sapiens) (P11473 whole entry, looked up): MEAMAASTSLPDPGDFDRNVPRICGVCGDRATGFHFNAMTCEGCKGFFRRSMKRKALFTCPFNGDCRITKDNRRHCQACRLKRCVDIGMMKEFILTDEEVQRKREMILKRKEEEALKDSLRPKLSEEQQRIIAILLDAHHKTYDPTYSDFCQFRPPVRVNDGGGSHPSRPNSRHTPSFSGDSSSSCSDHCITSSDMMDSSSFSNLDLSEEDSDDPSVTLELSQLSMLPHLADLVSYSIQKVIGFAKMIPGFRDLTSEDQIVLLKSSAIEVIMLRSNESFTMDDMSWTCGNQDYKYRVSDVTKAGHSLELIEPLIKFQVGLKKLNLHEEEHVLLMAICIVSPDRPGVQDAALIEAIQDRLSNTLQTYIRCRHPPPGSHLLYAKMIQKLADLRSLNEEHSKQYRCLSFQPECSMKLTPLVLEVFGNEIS
In short: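 Antagonist-mode beta-lactamase reporter assay: HEK293T VDR-UAS-bla cells were exposed to titrated compound alongside 1-alpha,25-dihydroxyvitamin D3 at 3 nM final for 16 h. Values were normalized to the 50 nM agonist control and DMSO basal, with IC50 and efficacy from Hill equation fits.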

[7] = molecular target: Vitamin D3 receptor (Homo sapiens) (UniProt P11473); assay: qHTS assay for small molecule agonists of vitamin D receptor signaling (AID 588543)
In short: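 qHTS in agonist mode: compound titrations stimulate a VDR-driven β-lactamase reporter in HEK293T cells over 16 h at 37 °C. Response normalized to 50 nM 1α,25-dihydroxyvitamin D3 = 100%, DMSO = 0%; Hill fitting gives EC50 and maximal response.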

[8] = qHTS assay for small molecule agonists of retinoid X receptor alpha signaling (AID 588544); conditions: HEK293T RXRa-UAS-bla, beta-lactamase reporter, 18 h; 530 nm emission
[9] = molecular target: Retinoic acid receptor RXR-alpha (Homo sapiens) (UniProt P19793); assay: as above
Chain of Retinoic acid receptor RXR-alpha (Homo sapiens) (P19793 whole entry, looked up): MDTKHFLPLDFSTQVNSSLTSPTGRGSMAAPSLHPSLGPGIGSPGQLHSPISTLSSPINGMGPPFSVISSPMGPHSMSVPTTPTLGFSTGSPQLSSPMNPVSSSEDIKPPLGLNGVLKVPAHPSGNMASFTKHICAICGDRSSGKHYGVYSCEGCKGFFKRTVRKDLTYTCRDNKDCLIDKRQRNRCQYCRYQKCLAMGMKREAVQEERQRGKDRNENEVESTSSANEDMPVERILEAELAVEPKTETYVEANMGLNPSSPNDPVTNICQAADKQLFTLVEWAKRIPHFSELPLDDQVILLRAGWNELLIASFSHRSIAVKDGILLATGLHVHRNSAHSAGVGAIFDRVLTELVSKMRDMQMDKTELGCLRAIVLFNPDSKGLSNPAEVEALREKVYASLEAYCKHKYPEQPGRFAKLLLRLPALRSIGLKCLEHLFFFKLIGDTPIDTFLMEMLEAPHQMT

[10] = molecular target: Thyroid hormone receptor beta (Homo sapiens) (UniProt P10828); assay: qHTS assay for small molecule agonists of thyroid hormone receptor beta signaling (AID 588545)
Chain of Thyroid hormone receptor beta (Homo sapiens) (P10828 whole entry, looked up): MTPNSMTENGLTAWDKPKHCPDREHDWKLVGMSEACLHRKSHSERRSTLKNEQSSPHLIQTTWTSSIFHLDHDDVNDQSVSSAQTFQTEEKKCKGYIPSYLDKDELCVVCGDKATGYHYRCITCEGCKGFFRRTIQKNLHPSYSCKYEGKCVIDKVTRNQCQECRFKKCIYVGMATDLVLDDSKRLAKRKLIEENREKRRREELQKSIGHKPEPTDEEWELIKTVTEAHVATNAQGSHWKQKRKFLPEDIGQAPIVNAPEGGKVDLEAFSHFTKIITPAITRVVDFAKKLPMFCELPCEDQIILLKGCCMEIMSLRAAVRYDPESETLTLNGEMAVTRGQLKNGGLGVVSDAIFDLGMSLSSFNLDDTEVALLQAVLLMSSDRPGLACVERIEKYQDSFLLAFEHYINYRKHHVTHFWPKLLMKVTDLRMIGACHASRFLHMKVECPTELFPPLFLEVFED
In short: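 TR-UAS-bla GripTite HEK 293 cells (2500/well, medium with 2% charcoal/dextran FBS) were treated in agonist mode for 18 h at 37 C, titrated. Beta-lactamase was read by CCF4 ratio after 2 h; normalized to 10 nM T3 (100%) and DMSO, Hill-fitted for EC50 and efficacy.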

[11] = qHTS assay for small molecule antagonists of retinoid X receptor alpha signaling (AID 588546; active means well fitted inhibition curve with a large enough effect in the signal ratio, with a control signal flat, not every such curve was filed as active; the % refers to the signal ratio;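 further: cells stimulated with 9-cis-retinoic acid as agonist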); conditions: HEK293T RXRa-UAS-bla, beta-lactamase ratio, antagonist mode; measured here: W530 green channel, cytotoxicity proxy
In short: (§2)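 Beta-lactamase reporter inhibition, read as CCF4 fluorescence ratio (ex 405, em 460/530 nm) after 2 h at RT. HEK293T UAS-bla cells, 2500/well, were stimulated with 9-cis-RA at 500 or 100 nM final alongside test compound for 18 h at 37 C.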

[12] = molecular target: Retinoic acid receptor RXR-alpha (Homo sapiens) (UniProt P19793); assay: as above; conditions: HEK293T RXRa-UAS-bla, beta-lactamase ratio, antagonist mode
In short: as §2

[13] = molecular target: Thyroid hormone receptor beta (Homo sapiens) (UniProt P10828); assay: qHTS assay for small molecule antagonists of thyroid hormone receptor beta signaling (AID 588547; active means well fitted inhibition curve with a large enough effect in the signal ratio, with a control signal flat, not every such curve was filed as active; the % refers to the signal ratio;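 further: cells stimulated with 0.4 nM T3 agonist during compound exposure; series mostly up to about 77 µM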); conditions: TR-UAS-bla HEK293, beta-lactamase ratio, antagonist mode, 18 h
In short: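 Inhibition of T3-driven (0.4nM final) beta-lactamase reporter activity was measured over 0.59 nM to 92 uM compound after 18 h at 37 C. The cells were GripTite HEK293 TR-UAS-bla in charcoal/dextran-stripped serum, with CCF4 ratio read-out and IC50 from Hill fits.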

[14] = molecular target: Voltage-gated inwardly rectifying potassium channel KCNH2 (Homo sapiens) (UniProt Q12809); assay: qHTS Assay for Small Molecule Inhibitors of the Human hERG Channel Activity (AID 588834; active means well fitted inhibition curve with a large enough effect;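 further: top concentration of the series differs between compounds; lower thallium flux fluorescence means stronger hERG block; nearly all actives have a fitted effect of over 50% in size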)
Chain of Voltage-gated inwardly rectifying potassium channel KCNH2 (Homo sapiens) (Q12809 whole entry, looked up): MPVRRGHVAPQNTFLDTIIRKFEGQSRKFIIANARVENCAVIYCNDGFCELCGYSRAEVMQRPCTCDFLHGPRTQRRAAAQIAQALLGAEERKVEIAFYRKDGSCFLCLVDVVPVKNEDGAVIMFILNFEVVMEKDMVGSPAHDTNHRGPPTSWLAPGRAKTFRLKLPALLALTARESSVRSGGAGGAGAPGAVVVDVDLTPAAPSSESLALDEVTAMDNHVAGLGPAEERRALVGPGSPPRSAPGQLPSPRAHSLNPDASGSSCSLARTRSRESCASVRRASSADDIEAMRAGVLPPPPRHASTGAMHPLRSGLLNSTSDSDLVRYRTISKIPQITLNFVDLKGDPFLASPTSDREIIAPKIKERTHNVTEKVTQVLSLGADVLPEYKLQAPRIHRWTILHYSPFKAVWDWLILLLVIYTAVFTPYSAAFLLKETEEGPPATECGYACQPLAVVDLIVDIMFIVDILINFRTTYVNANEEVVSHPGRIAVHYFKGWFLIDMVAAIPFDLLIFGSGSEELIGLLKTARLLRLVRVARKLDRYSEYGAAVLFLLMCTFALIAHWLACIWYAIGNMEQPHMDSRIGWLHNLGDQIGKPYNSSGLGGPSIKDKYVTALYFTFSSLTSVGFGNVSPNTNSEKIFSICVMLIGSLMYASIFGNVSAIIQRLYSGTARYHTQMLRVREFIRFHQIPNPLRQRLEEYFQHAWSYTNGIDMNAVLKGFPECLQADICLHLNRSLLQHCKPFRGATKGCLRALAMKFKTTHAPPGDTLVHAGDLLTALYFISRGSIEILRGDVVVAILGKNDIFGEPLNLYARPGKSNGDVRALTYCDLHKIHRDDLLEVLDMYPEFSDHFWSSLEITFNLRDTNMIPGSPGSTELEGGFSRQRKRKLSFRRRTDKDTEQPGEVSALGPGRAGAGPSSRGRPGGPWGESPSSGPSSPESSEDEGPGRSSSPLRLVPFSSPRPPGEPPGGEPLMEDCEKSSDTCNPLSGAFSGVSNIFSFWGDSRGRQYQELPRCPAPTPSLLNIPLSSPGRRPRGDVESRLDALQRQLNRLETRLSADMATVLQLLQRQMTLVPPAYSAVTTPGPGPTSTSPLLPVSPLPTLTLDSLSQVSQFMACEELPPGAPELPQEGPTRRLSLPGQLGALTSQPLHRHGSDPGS
In short: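 Measured: FluxOR fluorescence after thallium stimulation in U2OS cells transduced with hERG by baculovirus. Compounds pre-incubated around 10 min; medium Opti-MEM with 2% FCS. AC50 from Hill equation.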

[15] = molecular target: Luciferin 4-monooxygenase (Photinus pyralis) (UniProt P08659); assay: Biochemical firefly luciferase enzyme assay for NPC (AID 624030; active means well fitted inhibition curve with a large enough effect;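 further: purified P. pyralis luciferase at 10 nM with luciferin and ATP substrate; series mostly up to about 59 µM; nearly all actives have a fitted effect of over 70% in size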)
Chain of Luciferin 4-monooxygenase (Photinus pyralis) (P08659 whole entry, looked up): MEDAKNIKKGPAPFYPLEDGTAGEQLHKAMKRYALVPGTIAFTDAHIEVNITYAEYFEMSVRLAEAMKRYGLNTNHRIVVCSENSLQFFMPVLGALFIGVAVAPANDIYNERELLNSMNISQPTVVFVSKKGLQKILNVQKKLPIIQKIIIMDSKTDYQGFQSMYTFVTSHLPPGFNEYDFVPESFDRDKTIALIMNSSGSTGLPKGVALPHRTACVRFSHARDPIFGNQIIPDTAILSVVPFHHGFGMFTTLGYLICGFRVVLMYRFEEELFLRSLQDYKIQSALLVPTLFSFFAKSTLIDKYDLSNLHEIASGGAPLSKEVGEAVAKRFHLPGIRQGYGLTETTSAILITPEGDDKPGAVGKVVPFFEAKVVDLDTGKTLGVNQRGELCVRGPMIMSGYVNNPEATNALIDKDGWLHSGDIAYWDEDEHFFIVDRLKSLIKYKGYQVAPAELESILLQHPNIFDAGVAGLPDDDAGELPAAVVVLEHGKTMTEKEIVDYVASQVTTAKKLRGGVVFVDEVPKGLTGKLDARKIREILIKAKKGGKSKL
In short: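 Direct inhibition of firefly luciferase enzyme (10 nM final, 50 mM Tris Acetate) assessed by luminescence within 5 minutes. Percent activity scaled between DMSO and PTC124 positive control, with concentration-effect curves classified by fit quality and response.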

**Q.** Which outcome [1] does the source give for `COC(=O)c1c(Cl)c(Cl)c(C(=O)OC)c(Cl)c1Cl` here?
**A.** inactive

**Q.** With `CN(C)NC(=O)CCC(=O)O` as the compound, how does the outcome [1] read?
**A.** inactive

**Q.** What about the max response [2] of the same compound?
**A.** -12.7% and 32.6%

**Q.** What about the Potency [3] of the same compound?
**A.** inactive

**Q.** And the outcome [4]?
**A.** inactive

**Q.** What about the Potency [5] of the same compound?
**A.** inactive

**Q.** What about the Potency [6] of the same compound?
**A.** inactive

**Q.** And the outcome [7]?
**A.** inactive

**Q.** And the max response [8]?
**A.** 6.92% and -25.6%

**Q.** And the Potency [9]?
**A.** inactive

**Q.** And the outcome [10]?
**A.** inactive

**Q.** And the max response [11]?
**A.** -8.59% and -3.29%

**Q.** What about the max response [12] of the same compound?
**A.** -0.551% (inactive) and 8.99% (inactive)

**Q.** And the activity change % (negative = inhibition) [13]?
**A.** -3.38% (inactive)

**Q.** What about the Potency [14] of the same compound?
**A.** inactive

**Q.** With `CCCCC(CC)COC(=O)c1ccc(N(C)C)cc1` (stereo unspecified) as the compound, how does the outcome [1] read?
**A.** inactive

**Q.** Which outcome [1] does the source give for `Nc1ccc(O)c([N+](=O)[O-])c1` here?
**A.** inactive

**Q.** Which outcome [1] does the source give for `C=CCNC(N)=S` here?
**A.** inactive

**Q.** With `COc1ccccc1O` as the compound, how does the outcome [1] read?
**A.** inactive

**Q.** For `Cc1ccc(N)cc1O`, which outcome [1] is on record?
**A.** inactive

**Q.** Which outcome [1] does the source give for `CCCCC(CC)COC(=O)c1ccccc1C(=O)OCC(CC)CCCC` (stereo unspecified) here?
**A.** inactive

**Q.** What about the max response [2] of the same compound?
**A.** -2.79% and 33.6%

**Q.** And the Potency [3]?
**A.** inactive

**Q.** What about the outcome [4] of the same compound?
**A.** inactive

**Q.** And the Potency [5]?
**A.** inactive

**Q.** And the Potency [6]?
**A.** inactive

**Q.** What about the outcome [7] of the same compound?
**A.** inactive

**Q.** And the max response [8]?
**A.** -20.4% and -8.96%

**Q.** And the Potency [9]?
**A.** inactive

**Q.** And the outcome [10]?
**A.** inactive

**Q.** And the max response [11]?
**A.** -12.5% and -12.9%

**Q.** What about the max response [12] of the same compound?
**A.** 9.66% (inactive) and 2.99% (inactive)

**Q.** What about the activity change % (negative = inhibition) [13] of the same compound?
**A.** -25.5% (inactive) and -4.42% (inactive)

**Q.** And the Potency [14]?
**A.** inactive

**Q.** What about the Potency [15] of the same compound?
**A.** inactive

**Q.** For `O=C1NS(=O)(=O)c2ccccc21`, which outcome [1] is on record?
**A.** inactive

Source: PubChem BioAssay (NCATS)
